# Test results taken from PubChem BioAssay AID1508633 (National Center for Advancing Translational Sciences (NCATS), 2021).
# Inconclusive results are not listed. Active and inactive are the calls of the source. Calls follow the shape of the dose curve; as a rule, active = well fitted inhibition curve with a large enough effect; inconclusive = small, poorly fitted or top-dose-only effect; inactive = no such curve, though single readings can be large or run the other way.
# Tested on: zebrafish ABCB5 (Abcb5) multidrug transporter
# Test: qHTS for characterization and localization of zebrafish homologs of the human ABCB1 multidrug transporter: ABCB5 transfected cells
# Conditions: CellTiter-Glo luminescence viability, 72 h; series mostly up to 46.1 µM
# Excerpt: The zebrafish has emerged as a potential model to study the blood-brain barrier (BBB) given its similarities with mammalian systems. However, little information has been available with regard to homologous ATP-binding cassette transporters expressed at the zebrafish BBB. Two transporters that are highly expressed at the human BBB are P-glycoprotein (P-gp, encoded by the ABCB1 gene) and ABCG2 (encoded by the ABCG2 gene). In this study, we focus on characterization of P-gp homologs in the zebrafish, which has two genes that are homologous to human ABCB1 - abcb4 and abcb5. We generated stably-transfected cell lines to determine their substrate specificities. […] Zebrafish abcb4 also colocalized with claudin 5 expression in brain endothelial cells.
# A high-throughput screen was performed as previously described on empty vector transfected cells, P-gp-overexpressing MDR-19 cells and cells transfected with full-length zebrafish abcb4 (ZF Abcb4) or abcb5 (ZF Abcb5). Briefly, cells were plated into 1536-well plates at a density of 500 cells/well in 5 uL media. P-gp substrate compounds (approximately 90) selected from our previous study were then added at varying concentrations using a 1536-head pin tool (Kalypsis, San Diego, CA) and plates were incubated at 37C in 5% CO2 for 72 h. CellTiter-Glo reagent (Promega) was dispensed into the wells, incubated for 5 min and luminescence was read on a ViewLux instrument (Perkin-Elmer).
# Cytotoxic compounds were defined as those that yielded a curve class of -1.1, -1.2, -2.1, -2.2, -2.3, or -2.4, a maximum response of >50% and an AC50 of < 10 uM. All compounds from screening analysis were tested in Vector (empty vector control), MDR-19 (P-gp overexpressing), zebrafish abcb4 (ZF Abcb4) and abcb5 (ZF Abcb5) expression cell lines.
# 1. Tobie D Lee, Olivia W Lee, Kyle R Brimacombe, Lu Chen, Rajarshi Guha, Sabrina Lusvarghi, Bethilehem G Tebase, Carleen Klumpp-Thomas, Robert W Robey, Suresh V Ambudkar, Min Shen, Michael M Gottesman, Matthew D Hall. A High-Throughput Screen of a Library of Therapeutics Identifies Cytotoxic Substrates of P-glycoprotein. Mol Pharmacol. 2019, Nov;96(5):629-640.
row,Structure (SMILES),Potency
1,COc1cc(N2CCC(O)CC2)ccc1Nc1nc(Nc2ccccc2S(=O)(=O)C(C)C)c2[nH]cnc2n1,inactive
2,Cc1[nH]c2ccccc2c1CCNCc1ccc(/C=C/C(=O)NO)cc1,0.59 µM (active)
3,C=CCNC1=C2CC(C)CC(OC)C(O)C(C)/C=C(\C)C(OC(N)=O)C(OC)/C=C/C=C(\C)C(=O)NC(=CC1=O)C2=O (stereo unspecified),11.8 µM (active)
4,CC(=O)OC1C(=O)C2(C)C(O)CC3OCC3(OC(C)=O)C2C(OC(=O)c2ccccc2)C2(O)CC(OC(=O)C(O)C(NC(=O)c3ccccc3)c3ccccc3)C(C)=C1C2(C)C (stereo unspecified),inactive
5,CCCCc1nc2cc(C=CC(=O)NO)ccc2n1CCN(CC)CC,7.43 µM (active)
6,CC(NCc1ccc2c(c1)nc(NC(=O)c1ccc(-c3cn[nH]c3)s1)n2CC(C)(C)O)C(C)(C)C (stereo unspecified),3.72 µM (active)
7,CCS(=O)(=O)c1cccc(-c2cc(C(=O)NC3CCN(C)CC3)c(C)c3[nH]c4ncc(C)cc4c23)c1,inactive
8,CN(C)c1ccc(C(=C2C=CC(=[N+](C)C)C=C2)c2ccc(N(C)C)cc2)cc1,0.935 µM (active)
9,C[C@@H](Oc1cc(-n2cnc3ccc(CN4CCN(C)CC4)cc32)sc1C(N)=O)c1ccccc1C(F)(F)F,4.18 µM (active)
10,CC[C@@]1([C@@H]2O[C@@H]([C@H]3O[C@@](O)(CO)[C@H](C)C[C@@H]3C)C[C@@H]2C)CC[C@H]([C@]2(C)CC[C@]3(C[C@H](O)[C@@H](C)[C@@H]([C@@H](C)[C@@H](OC)[C@H](C)C(=O)O)O3)O2)O1,2.64 µM (active)
11,CN(C)C/C=C/C(=O)Nc1cccc(C(=O)Nc2ccc(Nc3nccc(-c4cccnc4)n3)cc2)c1,14.8 µM (active)
